Measured values: PubChem BioAssay AID652048 (National Center for Advancing Translational Sciences (NCATS), 2013)
Among all 410,000 compounds or so, about 2,400 (0.59%) were called active. Cut-off read from the data, not from the text of the source: active = max activation above about 30%; inactive = the rest. The sample as a whole holds a higher share of actives than the screen did.

biological target: D(3) dopamine receptor (Homo sapiens) (UniProt P35462); assay: qHTS of D3 Dopamine Receptor Agonist: qHTS; conditions: D3R DiscoveRx beta-arrestin cells, luminescence, 90 min; hits give high values; note: 0% is about no effect
Sequence (P35462 whole entry, looked up): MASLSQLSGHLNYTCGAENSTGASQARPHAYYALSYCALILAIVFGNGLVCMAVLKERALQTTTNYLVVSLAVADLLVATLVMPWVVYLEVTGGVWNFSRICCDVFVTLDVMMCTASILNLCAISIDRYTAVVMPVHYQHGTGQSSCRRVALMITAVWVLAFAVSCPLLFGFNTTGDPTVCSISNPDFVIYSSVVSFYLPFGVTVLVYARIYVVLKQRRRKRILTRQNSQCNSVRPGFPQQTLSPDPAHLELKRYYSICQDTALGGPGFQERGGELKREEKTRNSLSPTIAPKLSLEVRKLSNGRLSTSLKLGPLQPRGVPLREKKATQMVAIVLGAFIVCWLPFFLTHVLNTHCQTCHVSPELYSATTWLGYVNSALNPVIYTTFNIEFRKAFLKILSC
Excerpt: D3 DARs represent a very important target for the treatment of several neuropsychiatric disorders. Indeed, one of the most promising therapeutic applications for the D3 DAR is in the area of addiction and related disorders. […] These findings have been observed with a number of addictive substances including cocaine, amphetamine, nicotine, and alcohol. […] Antagonism of the D3 DAR may also be therapeutic in the treatment of schizophrenia or psychosis. […] Since the D3 DAR is expressed in areas of the CNS associated with the control of mood and emotion, it has been hypothesized that selective antagonism of the D3 DAR may be effective in treating psychosis without inducing the motor side effects typically seen with D2 DAR antagonists.
This part of the project aims to discover novel agonist.
NIH Chemical Genomics Center [NCGC]
NIH Molecular Libraries Probe Centers Network [MLPCN]
Assay Submitter (PI): David Sibley, NINDS
Freshly passaged cells are plated in 1536 well white, solid bottom plates at a density of 1500 cells/well in 3microl of complete media. After an overnight incubation at 37 degrees C in 5% CO2, cells are loaded with 23nl of test compound from the compound library (as well as dopamine controls) using a 1536 pintool and incubated at 37 degrees C for 90 minutes. Two microliters of DiscoveRx reagent is then added to all cells, and they are incubated for an additional 30 - 60 minutes at room temperature. Following incubation, luminescence is measured on a ViewLux CCD-based luminometer reader using a 20 sec exposure time.

SMILES | max activation
O=CN1CCN(C(=O)c2ccc(Br)o2)CC1 | -4.54% (inactive)
CCOC(=O)c1sc(NC(=O)/C=C/c2ccc(C(C)C)cc2)c(C(=O)OCC)c1C | -9.68% (inactive)
CCCC(=O)Nc1ccc2oc(-c3ccc(O)c(Br)c3)nc2c1 | 6.09% (inactive)
COc1ccc2ncc3c(-c4ccc(C)c(C)c4)nn(CC(=O)NC4CCCC4)c3c2c1 | -3.77% (inactive)
COc1cccc(Nc2nc3ccccc3c3nncn23)c1 | 10.1% (inactive)
Cn1nnc2c(N3CCN(c4ccccc4)CC3)ncnc21 | 1.99% (inactive)
Cc1ccc(S(=O)(=O)C(C#N)c2nc3ccccc3nc2N2CCCC2)cc1C (stereo not drawn) | 44.8% (active)
O=C(CCn1ccc2cc(S(=O)(=O)N3CCCC3)ccc21)NCc1cccc(Cl)c1 | -1.61% (inactive)
CS(=O)(=O)N1CCC(C(=O)N2CCN(c3ccccc3)CC2)CC1 | 6.05% (inactive)
CCOc1ccc(Nc2oc(/C=C/c3ccc(F)cc3)nc2C#N)cc1 | -13.3% (inactive)
COc1ccc(C(=O)c2oc3ccccc3c2NC(=O)COc2cccc(C)c2)cc1 | -8.79% (inactive)
CC1(C)S[C@@H]2[C@H](N=CN3CCCCCC3)C(=O)N2[C@H]1C(=O)O | -22.5% (inactive)
CCc1cc2c(N3CCN(c4nnc(CC)s4)CC3)ncnc2s1 | 13.8% (inactive)
COc1cccc(C(=O)Nc2ccc3oc(-c4ccc5ccccc5c4)nc3c2)c1 | 15.1% (inactive)
Cc1ccc(Cc2nc3ccccc3nc2SCC(=O)Nc2cccc(C(F)(F)F)c2)cc1 | 4.77% (inactive)
CCOC(=O)c1cnc(SCC(=O)Nc2cccc(OC)c2)nc1N | 6.65% (inactive)
Cc1ccc(-n2c(SCC(=O)Nc3ncc(Cl)cc3Cl)nc3ccccc32)cc1 | 39.8% (active)
Cc1ccc(NC(=O)C2CCN(S(=O)(=O)c3cc(-c4noc(C)n4)ccc3C)CC2)c(C)c1 | -12.1% (inactive)
O=C(COC(=O)c1cc(=O)[nH]c2ccccc12)Nc1nc(-c2cccc(Br)c2)cs1 | 38.6% (active)
Cc1ccc(CNC(=O)c2cccc3c2C(=O)c2ccc(N4CCC(C)CC4)cc2S3(=O)=O)cc1 | 54.8% (active)
COc1cccc(N2CCN(C(=O)CCCCCn3c(=O)[nH]c4ccccc4c3=O)CC2)c1 | -3.38% (inactive)
CSc1ccc(CCNC(=O)C2CCN(c3nnc(-n4cccc4)s3)CC2)cc1 | -2.44% (inactive)
COc1ccc(-c2nc3cnccn3c2NC(C)(C)CC(C)(C)C)cc1O | 4.14% (inactive)
